In PubChem BioAssay (EPA / NIEHS):
The source made the active and inactive calls. The calls were made as follows: active = hit-call score of the fitted dose curve at least 0.9, where 1 is the maximum; inactive = score below 0.9.

Key:
[1] = read-out: Interferon-gamma inducible Protein 10 (IP10), CXCL10 (gene 3627); assay: BSK_BE3C_IP10: BioMAP Diversity Plus: BE3C Assay for Interferon-gamma inducible Protein 10 (IP10) Biomarker Activity (AID 2283034); conditions: primary human bronchial epithelial cells; actives raise or lower the signal
How it was run: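 IP-10 quantified by ELISA serves as the endpoint. Cells: primary human bronchial epithelium, read 24 h after compound addition. Activity is derived by bidirectional fitting with DMSO as negative control.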

[2] = read-out: Monokine induced gamma interferon (MIG), CXCL9 (gene 4283); assay: BSK_BE3C_MIG: BioMAP Diversity Plus: BE3C Assay for Monokine induced gamma interferon (MIG) Biomarker Activity (AID 2283035); conditions: primary human bronchial epithelial cells; actives raise or lower the signal;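 as to outcome: MIG protein measured by ELISA in BE3C cultures after 24 h of dosing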
How it was run: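 hu bronchial epithelial 1° cells, 24 h cpd; MIG by ELISA; bidirectional fit, DMSO = baseline.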

[3] = read-out: Transforming growth factor beta 1 (TGFb1), TGFB1 (gene 7040); assay: BSK_BE3C_TGFb1: BioMAP Diversity Plus: BE3C Assay for Transforming growth factor beta 1 (TGFb1) Biomarker Activity (AID 2283036;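 as to outcome: TGF-b1 protein level measured by ELISA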); conditions: primary human bronchial epithelial cells; actives raise or lower the signal
How it was run: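 Bronchial epithelial primary cells are treated with test chemical, then TGF-b1 is quantified by ELISA after 24 hours. Values derive from bidirectional fitting against DMSO, with cytotoxicity checked by SRB staining in parallel cultures.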

[4] = read-out: Plasminogen activator inhibitor-1 (PAI1), SERPINE1 (gene 5054); assay: BSK_BE3C_PAI1: BioMAP Diversity Plus: BE3C Assay for Plasminogen activator inhibitor-1 (PAI1) Biomarker Activity (AID 2283037); conditions: primary human bronchial epithelial cells; actives raise or lower the signal
How it was run: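 Values derive from bidirectional fitting against DMSO baseline of PAI-1 levels, measured by ELISA in human bronchial epithelial cells 24 h after compound addition.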

[5] = read-out: urokinase plasminogen activator (uPA), PLAU (gene 5328); assay: BSK_BE3C_uPA: BioMAP Diversity Plus: BE3C Assay for urokinase plasminogen activator (uPA) Biomarker Activity (AID 2283038); conditions: primary human bronchial epithelial cells; actives raise or lower the signal;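 as to outcome: uPA protein level quantified by ELISA in cell cultures; uPA read one day after compound addition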
How it was run: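 Measured by ELISA: uPA from human primary bronchial epithelial cells 24 h after chemical treatment. Values derive from bidirectional curve fitting with DMSO serving as negative control. Total protein by SRB staining in parallel wells flagged overt cytotoxicity.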

[6] = read-out: Urokinase-type plasminogen activator receptor (uPAR), PLAUR (gene 5329); assay: BSK_BE3C_uPAR: BioMAP Diversity Plus: BE3C Assay for Urokinase-type plasminogen activator receptor (uPAR) Biomarker Activity (AID 2283039); conditions: primary human bronchial epithelial cells; actives raise or lower the signal;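 as to outcome: uPAR protein level measured by ELISA on the cells; cells exposed to compound for one day before measurement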
How it was run: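 Steps: dose human primary bronchial epithelial cells, incubate 24 h, measure uPAR by ELISA, then fit gain- or loss-of-signal response bidirectionally relative to DMSO.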

[7] = read-out: Interleukin-6 (IL6), IL6 (gene 3569); assay: BSK_CASM3C_IL6: BioMAP Diversity Plus: CASM3C Assay for Interleukin-6 (IL6) Biomarker Activity for (AID 2283040); conditions: primary human coronary artery smooth muscle cells; actives raise or lower the signal
[8] = read-out: Tissue plasminogen activator (tPA), PLAT (gene 5327); assay: BSK_BE3C_tPA: BioMAP Diversity Plus: BE3C Assay for Tissue plasminogen activator (tPA) Biomarker Activity (AID 2283041); conditions: primary human bronchial epithelial cells; actives raise or lower the signal;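 as to outcome: tPA level quantified by ELISA one day after compound addition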
How it was run: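 Gain- or loss-of-signal in tPA, measured by ELISA, derived by bidirectional fitting against DMSO. Cells: human primary bronchial epithelial; read at 24 h after chemical dosing.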

[9] = read-out: Interleukin-8 (IL8), CXCL8 (gene 3576); assay: BSK_CASM3C_IL8: BioMAP Diversity Plus: CASM3C Assay for Interleukin-8 (IL8) Biomarker Activity (AID 2283042); conditions: primary human coronary artery smooth muscle cells; actives raise or lower the signal;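 also: IL-8 protein level quantified by ELISA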
[10] = read-out: Human Leukocyte Antigen - DR isotype (HLADR), HLA-DRA (gene 3122); assay: BSK_CASM3C_HLADR: BioMAP Diversity Plus: CASM3C Assay for Human Leukocyte Antigen - DR isotype (HLADR) Biomarker Activity (AID 2283043); conditions: primary human coronary artery smooth muscle cells; actives raise or lower the signal;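 also: cell-surface HLA-DR protein level quantified by ELISA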
[11] = read-out: Macrophage colony-stimulating factor (MCSF), CSF1 (gene 1435); assay: BSK_CASM3C_MCSF: BioMAP Diversity Plus: CASM3C Assay for Macrophage colony-stimulating factor (MCSF) Biomarker Activity (AID 2283044); conditions: primary human coronary artery smooth muscle cells; actives raise or lower the signal;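 also: M-CSF protein amount quantified by ELISA after 24 h exposure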
[12] = read-out: Low-density lipoprotein receptor (LDLR), LDLR (gene 3949); assay: BSK_CASM3C_LDLR: BioMAP Diversity Plus: CASM3C Assay for Low-density lipoprotein receptor (LDLR) Biomarker Activity (AID 2283045); conditions: primary human coronary artery smooth muscle cells; actives raise or lower the signal;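 also: LDLR protein level on the cell surface quantified by ELISA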
[13] = read-out: Monocyte Chemoattractant Protein-1 (MCP1), CCL2 (gene 6347); assay: BSK_CASM3C_MCP1: BioMAP Diversity Plus: CASM3C Assay for Monocyte Chemoattractant Protein-1 (MCP1) Biomarker Activity (AID 2283046); conditions: primary human coronary artery smooth muscle cells; actives raise or lower the signal;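 also: MCP-1 level quantified by ELISA 24 h after dosing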
[14] = BSK_CASM3C_Proliferation: Cell Proliferation Assessment in the BioMAP Diversity Plus: CASM3C Assay (AID 2283047); conditions: primary human coronary artery smooth muscle cells;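 also: sulforhodamine B total protein stain as relative cell number at 560 nm; sub-confluent cells exposed 48 h before staining; fitted both ways against DMSO so gain or loss of cell number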
[15] = read-out: Monokine induced gamma interferon (MIG), CXCL9 (gene 4283); assay: BSK_CASM3C_MIG: BioMAP Diversity Plus: CASM3C Assay for Monokine induced gamma interferon (MIG) Biomarker Activity (AID 2283048); conditions: primary human coronary artery smooth muscle cells; actives raise or lower the signal;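 also: MIG protein level measured by ELISA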
[16] = read-out: serum amyloid A (SAA), SAA1 (gene 6288); assay: BSK_CASM3C_SAA: BioMAP Diversity Plus: CASM3C Assay for serum amyloid A (SAA) Biomarker Activity (AID 2283049); conditions: primary human coronary artery smooth muscle cells; actives raise or lower the signal;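 also: SAA protein level quantified by ELISA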
[17] = BSK_CASM3C_SRB: Viability Assessment in the BioMAP Diversity Plus: CASM3C Assay (AID 2283050); conditions: primary human coronary artery smooth muscle cells;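 also: total protein by SRB staining as cytotoxicity measure in parallel cultures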
[18] = read-out: Thrombomodulin, THBD (gene 7056); assay: BSK_CASM3C_Thrombomodulin: BioMAP Diversity Plus: CASM3C Assay for Thrombomodulin Biomarker Activity (AID 2283051); conditions: primary human coronary artery smooth muscle cells; actives raise or lower the signal;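 also: thrombomodulin protein level measured by ELISA 24 h after dosing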
[19] = read-out: Tissue Factor, F3 (gene 2152); assay: BSK_CASM3C_TissueFactor: BioMAP Diversity Plus: CASM3C Assay for Tissue Factor Biomarker Activity (AID 2283052); conditions: primary human coronary artery smooth muscle cells; actives raise or lower the signal;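 also: cell surface tissue factor protein level read by ELISA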
[20] = read-out: Interferon-gamma inducible Protein 10 (IP10), CXCL10 (gene 3627); assay: BSK_hDFCGF_IP10: BioMAP Diversity Plus: hDFCGF Assay for Interferon-gamma inducible Protein 10 (IP10) Biomarker Activity (AID 2283053); conditions: primary human foreskin fibroblasts; actives raise or lower the signal
How it was run: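 Cells: human dermal foreskin fibroblasts. Exposure: 24 h post-dosing. Detection: IP-10 ELISA, with values expressed against DMSO controls and fitted in both directions.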

For `CCOP(=S)(OCC)SCS(=O)(=O)CC`, the outcome [1] was “inactive”, the outcome [2] was “inactive” and the outcome [3] was “inactive”. The outcome [4] was “inactive”, the outcome [5] was “inactive” and the outcome [6] was “inactive”. For the same compound, the outcome [7] was “inactive”, the outcome [8] was “inactive” and the outcome [9] was “inactive”. The outcome [10] was “inactive”, the outcome [11] was “inactive” and the outcome [12] was “inactive”. For the same compound, the outcome [13] was “inactive”, the outcome [14] was “inactive” and the outcome [15] was “inactive”. For the same compound, the outcome [16] was “inactive”, the outcome [17] was “inactive” and the outcome [18] was “inactive”. The outcome [19] was “inactive” and the outcome [20] was “inactive”.

In the case of `[N-]=[N+]=[N-]`, the outcome [1] was “inactive”, the outcome [2] was “inactive” and the outcome [3] was “inactive”. The outcome [4] was “inactive”, the outcome [5] was “inactive” and the outcome [6] was “inactive”. The outcome [7] was “inactive”, the outcome [8] was “inactive” and the outcome [9] was “inactive”. For the same compound, the outcome [10] was “inactive”, the outcome [11] was “inactive” and the outcome [12] was “inactive”. For the same compound, the outcome [13] was “inactive”, the outcome [14] was “inactive” and the outcome [15] was “inactive”. For the same compound, the outcome [16] was “inactive”, the outcome [17] was “inactive” and the outcome [18] was “inactive”. The outcome [19] was “inactive” and the outcome [20] was “inactive”.

In the case of `CCCCN(CCCC)SN(C)C(=O)Oc1cccc2c1OC(C)(C)C2`, the outcome [1] was “inactive”, the outcome [2] was “inactive” and the outcome [3] was “inactive”. The outcome [4] was “inactive”, the outcome [5] was “inactive” and the outcome [6] was “inactive”. The outcome [7] was “inactive”, the outcome [8] was “inactive” and the outcome [9] was “inactive”. For the same compound, the AC50 [10] was 29.1 µM (active), the AC50 [11] was 11.4 µM (active) and the AC50 [12] was 36.6 µM (active). The outcome [13] was “inactive”, the AC50 [14] was 27.1 µM (active) and the outcome [15] was “inactive”. The AC50 [16] was 31.3 µM (active), the AC50 [17] was 33.7 µM (active) and the AC50 [18] was 29.1 µM (active). The outcome [19] was “inactive” and the AC50 [20] was 8.12 µM (active).

With `CC(Cc1ccc(OCC(=O)O)cc1)NCC(O)c1csc(C(F)(F)F)n1` (stereo not given) the outcome [1] was “inactive”, the outcome [2] was “inactive” and the outcome [3] was “inactive”. The outcome [4] was “inactive”, the outcome [5] was “inactive” and the outcome [6] was “inactive”. The outcome [7] was “inactive”, the outcome [8] was “inactive” and the outcome [9] was “inactive”. The outcome [10] was “inactive”, the outcome [11] was “inactive” and the outcome [12] was “inactive”. The outcome [13] was “inactive”, the outcome [14] was “inactive” and the outcome [15] was “inactive”. The outcome [16] was “inactive”, the outcome [17] was “inactive” and the outcome [18] was “inactive”. For the same compound, the outcome [19] was “inactive” and the outcome [20] was “inactive”.

In the case of `COP(N)(=S)OC`, the outcome [1] was “inactive”, the outcome [2] was “inactive” and the outcome [3] was “inactive”. For the same compound, the outcome [4] was “inactive”, the outcome [5] was “inactive” and the outcome [6] was “inactive”. For the same compound, the outcome [7] was “inactive”, the outcome [8] was “inactive” and the outcome [9] was “inactive”. For the same compound, the outcome [10] was “inactive”, the outcome [11] was “inactive” and the outcome [12] was “inactive”. The outcome [13] was “inactive”, the outcome [14] was “inactive” and the outcome [15] was “inactive”. The outcome [16] was “inactive”, the outcome [17] was “inactive” and the outcome [18] was “inactive”. For the same compound, the outcome [19] was “inactive” and the outcome [20] was “inactive”.

In the case of `c1ccc(OP(Oc2ccccc2)Oc2ccccc2)cc1`, the outcome [1] was “inactive”, the outcome [2] was “inactive” and the outcome [3] was “inactive”. For the same compound, the outcome [4] was “inactive”, the outcome [5] was “inactive” and the outcome [6] was “inactive”. For the same compound, the outcome [7] was “inactive”, the outcome [8] was “inactive” and the outcome [9] was “inactive”. The outcome [10] was “inactive”, the outcome [11] was “inactive” and the outcome [12] was “inactive”. For the same compound, the outcome [13] was “inactive”, the outcome [14] was “inactive” and the outcome [15] was “inactive”. For the same compound, the outcome [16] was “inactive”, the outcome [17] was “inactive” and the outcome [18] was “inactive”. For the same compound, the outcome [19] was “inactive” and the outcome [20] was “inactive”.

In the case of `O=c1ssc(Cl)c1Cl`, the AC50 [1] was 3.38 µM (active), the AC50 [2] was 12.6 µM (active) and the AC50 [3] was 14.8 µM (active). For the same compound, the AC50 [4] was 11.7 µM (active), the AC50 [5] was 9.31 µM (active) and the AC50 [6] was 12.2 µM (active). The AC50 [7] was 4.33 µM (active), the AC50 [8] was 7.68 µM (active) and the outcome [9] was “inactive”. The AC50 [10] was 3.54 µM (active), the AC50 [11] was 5.46 µM (active) and the outcome [12] was “inactive”. The AC50 [13] was 5.7 µM (active), the AC50 [14] was 1.69 µM (active) and the AC50 [15] was 24.4 µM (active). For the same compound, the AC50 [16] was 1.4 µM (active), the AC50 [17] was 3.99 µM (active) and the outcome [18] was “inactive”. The AC50 [19] was 6.61 µM (active) and the AC50 [20] was 3.7 µM (active).
